# PMC7862700, “An all-to-all approach to the identification of sequence-specific readers for epigenetic DNA modifications on cytosine”
# Assays:
# Assay in all cases: DAPPL (digital affinity profiling via proximity ligation, sequencing); 10 mM Tris-HCl pH 7.5, 50 mM NaCl, 1 mM DTT, 4% glycerol, room temperature, 30 min; GST-TFs on glutathione beads, 16-mer random dsDNA library, 0.1% formaldehyde crosslink after washing; high values mean tight binding
# [1] = molecular target: T1, FEV (Homo sapiens, UniProt Q99581 1-238); conditions: protein: recombinant; tags: N-terminal GST; dsDNA, one strand shown
# T1 sequence: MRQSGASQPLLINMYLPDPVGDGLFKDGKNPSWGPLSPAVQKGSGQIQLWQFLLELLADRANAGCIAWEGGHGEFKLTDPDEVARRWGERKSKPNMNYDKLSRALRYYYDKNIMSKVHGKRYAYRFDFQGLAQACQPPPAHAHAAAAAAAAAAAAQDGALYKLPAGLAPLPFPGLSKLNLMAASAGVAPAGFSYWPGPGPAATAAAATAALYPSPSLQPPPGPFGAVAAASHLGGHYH
# How it was run: (§1)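 Pools were built from human transcription factors expressed in yeast as GST fusions, captured on glutathione beads and DNA-barcoded, along with a tag-only sample. Incubation with 200 nmole of a 16-mer random double-stranded DNA library lasted 30 min at room temperature in Tris/NaCl/DTT/glycerol buffer, and was followed by washing, 0.1% formaldehyde crosslinking, proximity ligation, PCR amplification and Illumina NextSeq500 sequencing. Binding signal is the quotient of each hexamer's read frequency for a factor and its frequency for the tag-only sample.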
# [2] = molecular target: ETV5 (Homo sapiens, UniProt P41161 1-510); conditions: protein: recombinant; tags: N-terminal GST; dsDNA, one strand shown
# How it was run: as §1
# [3] = molecular target: HSF1 (Homo sapiens, UniProt Q00613 1-529); conditions: protein: recombinant; tags: N-terminal GST; chain copies: 3; dsDNA, one strand shown
# How it was run: as §1
# [4] = molecular target: T2, SPIC (Homo sapiens, UniProt Q8N5J4 1-248); conditions: protein: recombinant; tags: N-terminal GST; dsDNA, one strand shown
# T2 sequence: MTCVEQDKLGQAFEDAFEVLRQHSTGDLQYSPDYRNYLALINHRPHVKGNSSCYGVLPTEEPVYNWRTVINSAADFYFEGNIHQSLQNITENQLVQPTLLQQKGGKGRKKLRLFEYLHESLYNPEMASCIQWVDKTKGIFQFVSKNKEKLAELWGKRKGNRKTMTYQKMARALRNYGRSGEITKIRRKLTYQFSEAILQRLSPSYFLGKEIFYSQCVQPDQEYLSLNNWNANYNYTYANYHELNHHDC
# How it was run: as §1
# [5] = molecular target: ELF4 (Homo sapiens, UniProt Q99607 1-663); conditions: protein: recombinant; tags: N-terminal GST; dsDNA, one strand shown
# How it was run: as §1
# [6] = molecular target: T3, ELK4 (Homo sapiens, UniProt P28324-2 1-405); conditions: protein: recombinant; tags: N-terminal GST; dsDNA, one strand shown
# T3 sequence: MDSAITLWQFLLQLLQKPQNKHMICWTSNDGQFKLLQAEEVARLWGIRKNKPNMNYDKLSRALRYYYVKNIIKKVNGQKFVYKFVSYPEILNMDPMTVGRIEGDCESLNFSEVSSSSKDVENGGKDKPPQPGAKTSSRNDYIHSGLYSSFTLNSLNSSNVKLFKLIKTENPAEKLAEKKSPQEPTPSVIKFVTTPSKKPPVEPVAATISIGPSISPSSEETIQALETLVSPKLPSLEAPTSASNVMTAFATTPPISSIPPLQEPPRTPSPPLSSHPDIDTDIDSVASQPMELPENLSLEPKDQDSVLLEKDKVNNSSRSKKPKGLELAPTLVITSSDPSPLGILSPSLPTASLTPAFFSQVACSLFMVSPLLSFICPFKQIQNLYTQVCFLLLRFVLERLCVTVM
# How it was run: as §1
# [7] = molecular target: T4, ETV2 (Homo sapiens, UniProt O00321 1-342); conditions: protein: recombinant; tags: N-terminal GST; dsDNA, one strand shown
# T4 sequence: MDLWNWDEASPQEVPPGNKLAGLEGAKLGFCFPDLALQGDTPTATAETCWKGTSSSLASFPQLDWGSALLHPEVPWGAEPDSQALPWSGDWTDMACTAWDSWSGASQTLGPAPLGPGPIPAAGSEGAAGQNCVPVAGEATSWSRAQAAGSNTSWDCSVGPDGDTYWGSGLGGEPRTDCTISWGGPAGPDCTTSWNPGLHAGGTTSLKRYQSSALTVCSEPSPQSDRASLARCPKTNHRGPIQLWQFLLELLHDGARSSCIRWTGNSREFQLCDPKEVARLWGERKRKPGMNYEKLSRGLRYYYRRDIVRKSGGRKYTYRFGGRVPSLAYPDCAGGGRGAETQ
# How it was run: as §1
# [8] = molecular target: T5, ELF3 (Homo sapiens, UniProt P78545 1-371); conditions: protein: recombinant; tags: N-terminal GST; dsDNA, one strand shown
# T5 sequence: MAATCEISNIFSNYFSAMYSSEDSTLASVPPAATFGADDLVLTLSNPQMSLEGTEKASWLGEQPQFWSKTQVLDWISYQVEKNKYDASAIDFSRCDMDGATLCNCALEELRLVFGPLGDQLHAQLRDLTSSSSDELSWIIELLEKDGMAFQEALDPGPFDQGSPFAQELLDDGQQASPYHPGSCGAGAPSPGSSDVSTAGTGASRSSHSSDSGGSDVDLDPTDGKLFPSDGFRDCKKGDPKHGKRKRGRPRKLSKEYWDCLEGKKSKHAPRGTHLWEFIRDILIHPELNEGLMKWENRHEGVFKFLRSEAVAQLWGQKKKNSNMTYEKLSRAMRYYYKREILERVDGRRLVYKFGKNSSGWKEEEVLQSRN
# How it was run: as §1
# [9] = molecular target: CRX (Homo sapiens, UniProt O43186 1-299); conditions: protein: recombinant; tags: N-terminal GST; dsDNA, one strand shown
# How it was run: as §1
# Chain of CRX (O43186 whole entry): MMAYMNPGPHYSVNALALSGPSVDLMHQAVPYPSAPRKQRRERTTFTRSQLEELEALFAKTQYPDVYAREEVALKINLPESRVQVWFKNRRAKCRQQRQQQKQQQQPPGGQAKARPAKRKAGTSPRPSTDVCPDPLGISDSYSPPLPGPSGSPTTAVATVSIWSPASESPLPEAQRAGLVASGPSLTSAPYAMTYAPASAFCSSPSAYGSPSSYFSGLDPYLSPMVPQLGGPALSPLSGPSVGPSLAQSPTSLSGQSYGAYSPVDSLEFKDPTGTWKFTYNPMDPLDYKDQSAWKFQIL
# Chain of HSF1 (Q00613 whole entry): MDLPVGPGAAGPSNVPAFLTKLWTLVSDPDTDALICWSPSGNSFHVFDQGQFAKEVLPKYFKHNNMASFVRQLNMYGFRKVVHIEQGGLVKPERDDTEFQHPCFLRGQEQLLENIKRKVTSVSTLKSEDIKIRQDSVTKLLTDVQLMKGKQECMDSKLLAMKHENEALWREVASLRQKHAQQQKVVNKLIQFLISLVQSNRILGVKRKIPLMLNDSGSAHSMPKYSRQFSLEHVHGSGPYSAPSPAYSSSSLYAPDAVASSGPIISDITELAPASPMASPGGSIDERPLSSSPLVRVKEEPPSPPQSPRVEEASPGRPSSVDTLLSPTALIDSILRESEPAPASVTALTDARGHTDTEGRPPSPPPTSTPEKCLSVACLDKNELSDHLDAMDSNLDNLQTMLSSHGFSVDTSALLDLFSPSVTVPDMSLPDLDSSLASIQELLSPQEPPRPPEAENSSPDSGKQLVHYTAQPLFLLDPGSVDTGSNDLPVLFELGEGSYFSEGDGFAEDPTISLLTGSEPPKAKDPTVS
# Chain of ETV5 (P41161 whole entry): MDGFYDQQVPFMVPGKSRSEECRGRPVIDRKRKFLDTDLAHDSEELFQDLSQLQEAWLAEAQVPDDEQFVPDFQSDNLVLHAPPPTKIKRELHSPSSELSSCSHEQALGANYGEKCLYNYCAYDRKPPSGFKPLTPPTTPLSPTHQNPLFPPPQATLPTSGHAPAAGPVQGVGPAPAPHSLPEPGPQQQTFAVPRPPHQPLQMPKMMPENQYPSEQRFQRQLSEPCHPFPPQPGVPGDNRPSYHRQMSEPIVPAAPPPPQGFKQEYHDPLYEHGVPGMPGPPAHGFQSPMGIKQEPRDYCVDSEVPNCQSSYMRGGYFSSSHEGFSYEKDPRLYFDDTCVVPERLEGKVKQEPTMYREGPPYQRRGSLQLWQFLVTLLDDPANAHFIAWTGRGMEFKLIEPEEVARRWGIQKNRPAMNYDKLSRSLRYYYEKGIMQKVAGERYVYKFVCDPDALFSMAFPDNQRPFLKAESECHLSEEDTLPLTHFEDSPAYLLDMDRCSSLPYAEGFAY
# Chain of ELF4 (Q99607 whole entry): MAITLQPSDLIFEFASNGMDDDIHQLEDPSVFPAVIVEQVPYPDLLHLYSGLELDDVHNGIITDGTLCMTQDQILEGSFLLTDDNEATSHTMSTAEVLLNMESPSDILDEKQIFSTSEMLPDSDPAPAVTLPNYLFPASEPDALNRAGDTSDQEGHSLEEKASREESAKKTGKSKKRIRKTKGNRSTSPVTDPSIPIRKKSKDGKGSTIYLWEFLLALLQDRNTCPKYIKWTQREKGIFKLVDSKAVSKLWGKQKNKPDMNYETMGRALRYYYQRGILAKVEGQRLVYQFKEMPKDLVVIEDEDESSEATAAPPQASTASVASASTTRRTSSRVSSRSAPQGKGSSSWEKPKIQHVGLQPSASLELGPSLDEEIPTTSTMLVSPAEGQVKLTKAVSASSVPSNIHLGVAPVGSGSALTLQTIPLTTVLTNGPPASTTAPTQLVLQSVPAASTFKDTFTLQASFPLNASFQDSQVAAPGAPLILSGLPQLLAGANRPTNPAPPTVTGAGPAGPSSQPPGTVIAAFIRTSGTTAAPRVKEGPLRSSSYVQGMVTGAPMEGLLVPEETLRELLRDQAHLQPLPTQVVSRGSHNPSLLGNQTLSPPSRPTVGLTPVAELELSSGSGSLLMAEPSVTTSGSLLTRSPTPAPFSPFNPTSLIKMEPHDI
sequence,measurement,setting,value
GCCCTT,binding signal,[1],"1.19 fold enrichment (6-mer frequency, TF over GST control)"
same,binding signal,[2],"1.16 fold enrichment (6-mer frequency, TF over GST control)"
same,binding signal,[3],"1.11 fold enrichment (6-mer frequency, TF over GST control)"
same,binding signal,[4],"1.1 fold enrichment (6-mer frequency, TF over GST control)"
same,binding signal,[5],"1.13 fold enrichment (6-mer frequency, TF over GST control)"
same,binding signal,[6],"1.19 fold enrichment (6-mer frequency, TF over GST control)"
same,binding signal,[7],"1.28 fold enrichment (6-mer frequency, TF over GST control)"
same,binding signal,[8],"1.29 fold enrichment (6-mer frequency, TF over GST control)"
same,binding signal,[9],"1.06 fold enrichment (6-mer frequency, TF over GST control)"
